Compound activity: PubChem BioAssay, several laboratories
FXN GAA850 act: increases GAA850 frataxin promoter reporter activity; HEK293 lucGAA850 FXN promoter luciferase reporter, 24 h; percent of 10 µM SAHA response; 360,000 compounds, 0.56% hits; activation, % at 6 µM;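 active means activation above the average of all compounds screened plus 3 SD, cutoff fixed separately per campaign, cut at about 7.5% in these data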;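 further: 0% = DMSO wells and 100% = 10 µM SAHA wells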
AHR activator: activators of human aryl hydrocarbon receptor; P35869; AHR-responsive luciferase reporter cells, luminescence; activation, % at 5 µM; 320,000 compounds, 2.5% hits; in the data active means activation above about 47%;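 further: 0% = vehicle wells and 100% = reference agonist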
Target sequence (P35869 whole entry, looked up): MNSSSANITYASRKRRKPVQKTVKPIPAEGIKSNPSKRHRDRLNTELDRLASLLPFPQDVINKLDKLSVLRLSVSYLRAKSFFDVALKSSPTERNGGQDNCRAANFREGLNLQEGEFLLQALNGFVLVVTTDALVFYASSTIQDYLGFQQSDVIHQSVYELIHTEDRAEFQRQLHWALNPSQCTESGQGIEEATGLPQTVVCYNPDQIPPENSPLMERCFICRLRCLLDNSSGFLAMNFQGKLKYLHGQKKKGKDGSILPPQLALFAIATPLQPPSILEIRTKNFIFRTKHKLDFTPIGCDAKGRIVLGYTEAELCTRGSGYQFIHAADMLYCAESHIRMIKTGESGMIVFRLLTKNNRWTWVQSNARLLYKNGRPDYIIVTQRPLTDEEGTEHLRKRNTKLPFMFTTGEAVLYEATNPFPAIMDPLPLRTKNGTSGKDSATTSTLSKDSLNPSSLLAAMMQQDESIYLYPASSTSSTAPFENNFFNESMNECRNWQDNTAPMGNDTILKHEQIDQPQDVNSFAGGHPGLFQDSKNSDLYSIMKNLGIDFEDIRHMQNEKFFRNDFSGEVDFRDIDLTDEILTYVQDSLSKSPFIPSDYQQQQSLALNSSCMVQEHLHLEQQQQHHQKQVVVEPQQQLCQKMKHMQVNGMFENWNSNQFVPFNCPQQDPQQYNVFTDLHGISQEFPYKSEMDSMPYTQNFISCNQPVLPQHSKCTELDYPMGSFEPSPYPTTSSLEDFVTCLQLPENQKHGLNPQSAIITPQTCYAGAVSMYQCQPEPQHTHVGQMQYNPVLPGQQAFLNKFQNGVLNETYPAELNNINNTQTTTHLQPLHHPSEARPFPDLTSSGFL
HSF1 inhib: HSF1 inhibition; NIH3T3-HGL HSE-luciferase, MG132-induced, luminescence 8 h; stronger effect = lower value; activity change, negative = inhibition, % at 7.5 µM (by protocol); 300,000 compounds, 0.77% hits;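 active means more than half of replicate wells show activity change below -50%, luminescence cut by over half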;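 further: luciferase reports HSF-1 transcriptional activity via heat shock element; 0% = median of DMSO wells and -100% = zero luminescence signal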
HSF-1 act: increases HSF-1 driven luciferase reporter signal. NIH3T3-HGL HSF-1 luciferase reporter, MG132, 8 h; 100% = twice DMSO control signal. activation, % at 9 µM. 300,000 compounds, 1.7% hits;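 active means mean replicate activation of at least 50% with a set share of replicates each reaching 50%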;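 further: 0% = median of the neutral control wells and 100% = twice that signal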
GAA30 counter: activates GAA30 frataxin promoter, counter-screen for GAA850 activators; shares compounds with FXN GAA850 act; HEK293 lucGAA30 FXN promoter luciferase, 24 h; DMSO = 0%, 5 µM ipriflavone = 100%; activation, % at 6 µM; 1,900 compounds, 66% hits; AID 588350;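 active means mean activation above the mean of solvent-only control wells plus 3 SD, cut at about 22% in these data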;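 further: counterscreen of GAA850 promoter hits where activity marks nonselective or luminescence artifacts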
FXN GAA850 conf: confirmation of GAA850 frataxin (FXN) promoter activators. shares compounds with FXN GAA850 act. HEK293 lucGAA850 FXN promoter luciferase reporter, 24 h; 100% = activation by SAHA. activation, % at 6 µM. 1,900 compounds, 86% hits. AID 588351;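 active means mean activation above a set limit taken from the primary screen, cut at about 8% in these data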;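 further: 0% = DMSO wells and 100% = 10 µM SAHA wells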
The depositor's hits bear a star; ? = inconclusive; / = not tested or not shown. Only some compounds are listed: those with a hit (about 4.6% of all), similar ones and a draw of the others.

SMILES	FXN GAA850 act	AHR activator	HSF1 inhib	HSF-1 act	GAA30 counter	FXN GAA850 conf
O=C1C(Cc2ccccc2)Nc2ncnc(N3CCOCC3)c2N1Cc1ccc(Cl)cc1 (stereo unspecified)	1	-6	3	6	/	/
COC(=O)Oc1ccc(/C=C/C(=O)OC(C)C)cc1OC(=O)OC	11*	-4	26	40	52*	32*
CCOC(=O)c1c(-c2cccs2)csc1NC(=O)CC(C)C	-1	17	-2	-10	/	/
O=C(O)CC1SC(=Nc2ccccc2)N(c2ccccc2)C1=O (stereo unspecified)	0	1	-3	-15	/	/
COC(=O)c1c(C)[nH]c(C(=O)CSc2ccc(Cl)cc2)c1C	8.3*	30	55	91*	114*	35*
Cc1ccc(/C(C#N)=C\c2ccc(N3CCOCC3)o2)cc1	22*	-1	58	76*	120*	53*
COCCOC(=O)c1c(C)oc2ccc(NS(=O)(=O)c3cccs3)cc12	8.6*	-1	8	0	19	6
Cc1cccnc1Nc1nc(-c2ccc(O)c(O)c2)cs1	14*	3	-3	19	107*	50*
COc1ccc(-c2noc(-c3ccccc3Cl)n2)cc1OC	8.6*	8	15	23	112*	40*
Cn1c(=O)[nH]c(=O)c2c1nc([N+](=O)[O-])n2Cc1ccccc1	8.5*	-2	153	155*	-121	-30
CN(CCc1ccccc1)C1CCCN(S(=O)(=O)N(C)C)C1 (stereo unspecified)	1	-2	-7	0	/	/
Cc1ccc(N2C(=O)N3[C@H](c4ccc(Cl)cc4)[C@@H]4C(=O)N(C5CCCCC5)C(=O)[C@@H]4[C@]3(Cc3ccccc3)C2=O)cc1	12*	0	2	-5	43*	17*
CCn1ncc(Br)c1C(=O)Nc1ccccc1C(=O)OC	1	0	3	-3	/	/
CC(C)NC(=O)C1CCN(C2CCN(C(=O)c3ccc4cccc(F)c4n3)CC2)CC1	1	7	2	13	/	/
COc1ccccc1/C=C/C1C(C(=O)OCC(C)C)=C(C)N=C2SCCC(=O)N21 (stereo unspecified)	3	5	15	17	/	/
COc1ccc([C@@H]2[C@@H]3C(=O)N(C(C)(C)C)C(=O)[C@@H]3[C@]3(Cc4ccc(Cl)cc4)C(=O)N(c4cccc(C)c4)C(=O)N23)cc1	7	1	1	18	/	/
CC(C)(C)c1csc(NC(=O)CS(=O)(=O)c2ccccc2)n1	7.9*	3	5	5	51*	15*
O=C(NNC(=O)c1ccc2c(=O)n3c(nc2c1)CCC3)c1ccc(Cl)cc1	1	0	/	/	/	/
COc1cccc2c(=O)c3c([nH]c12)OC(C)(C)C3	0	0	3	-1	/	/
CCCCOc1ccc(Br)cc1CSC(=N)N	-5	/	-2	-7	/	/
COc1ccc(-c2coc3cc(O)ccc3c2=O)cc1O	3	-1	11	22	/	/
Oc1ccc(/C=N/N2CCCCC2)cc1O	12*	0	0	2	55*	28*
Cc1ccc(NC(=S)N/N=C/c2ccc([N+](=O)[O-])s2)cc1	11*	10	40	?	-97	-29
Cc1ccc(-c2nc(C(F)(F)F)cc(=O)[nH]2)cc1	1	-1	-3	5	/	/
NC(=O)c1cccn1-c1ncc(C(F)(F)F)cc1Cl	4	-4	-1	6	/	/
SMILES	FXN GAA850 act	AHR activator	HSF1 inhib	HSF-1 act	GAA30 counter	FXN GAA850 conf
COc1ccc(S(=O)(=O)N2CCCCC2)cc1NC(=O)Cc1sc(C)nc1-c1ccc(F)cc1	13*	2	8	14	22*	11*
Cc1cccc(Nc2nc(N)c(C#N)c(CC#N)c2C#N)c1	8.2*	50*	0	-5	27*	17*
COc1ccc(CCn2c(-c3cc([N+](=O)[O-])cc([N+](=O)[O-])c3)nc3nc4ccccc4nc32)cc1	2	-1	-2	-2	/	/
Cc1cc(C)nc(Nc2cccc(Cl)c2)n1	2	/	-4	-13	/	/
Cc1ccc([N+](=O)[O-])cc1-c1ccc(/C=C(\C#N)c2[nH]nc(N)c2C#N)o1	8.7*	29	/	/	48*	20*
COc1ccc(C(=O)Cn2nnc(-c3ccccc3-n3cnnn3)n2)cc1	2	-1	-2	6	/	/
Fc1ccc(CSc2ncnc3scc(-c4ccccc4)c23)cc1	8.9*	2	-2	8	22*	14*
Cc1ccc(NC(=O)c2sc3ccccc3c2Cl)nc1	8.4*	7	-1	14	105*	16*
Cc1cc(C)nc(N2CCCC(C(=O)NCc3cccs3)C2)n1 (stereo unspecified)	-1	6	1	-20	/	/
CCN1C(=O)/C(=C/c2cc(C)n(C)c2C)SC1=Nc1ccc(OC)cc1	9.9*	11	18	16	19	14*
O=C(Nc1ccccc1N1CCCC1)C1=COCCO1	0	4	/	/	/	/
Cc1ccc(-n2nc3ccc(NC(=O)C(C)C)cc3n2)cc1	7.9*	40	4	30	106*	38*
COc1ccc(OCC#CCn2ccnc2)cc1	0	26	0	-3	/	/
COc1ccc(OC)c2nc3c(C(=O)NCCN(C)C)cccc3nc12	15*	/	/	/	3	79*
CCOc1cc(N2CCOCC2)c(OCC)cc1NC(=O)c1ccc(-n2ccnc2)c([N+](=O)[O-])c1	0	3	-1	-19	/	/
CC(C)(C)CN1CCN(Cc2cccnc2)CC1CCO (stereo unspecified)	0	4	-2	-5	/	/
O=C(CC1NCCN(Cc2ccccc2)C1=O)Nc1ccc(Cl)cc1 (stereo unspecified)	-1	0	-3	5	/	/
Cc1cccc(NC(=O)c2ccc(NCC3CCCO3)c([N+](=O)[O-])c2)c1 (stereo unspecified)	6	-3	12	11	/	/
COCCN(CCOC)c1nc(-c2ccccc2)nc2ccccc12	1	/	-7	5	/	/
N#C/C(=C/c1ccc(N2CCCCC2)o1)c1cccc(F)c1	15*	0	128	172*	106*	41*
N/C(=N\c1nc2c(c(=O)[nH]1)CCCC2)Nc1ccccc1Sc1ccccc1	3	1	12	13	/	/
CCCCOC(=O)Nc1ccc2c(C)cc(=O)oc2c1	7.7*	2	26	45	120*	39*
O=C(N/N=C/C(Br)=C\c1ccccc1)c1n[nH]c2c1CCC2	17*	39	210	211*	29*	68*
COC(=O)c1c(NC(=O)CN2CCC3(O)CCCCC3C2c2ccc(OC)cc2OC)sc(C)c1C (stereo unspecified)	10*	19	-5	0	26*	5
COC(=O)[C@]1(C)N[C@H](CN(C)C(=O)Nc2ccccc2)[C@@H]2C(=O)N(Cc3ccccc3)C(=O)[C@@H]21	9.4*	-1	/	/	22*	9.8*
CCOC(=O)N1CCC(NC(=O)CSc2cc(=O)n(CC)c3ccccc23)CC1	0	17	11	17	/	/
COc1ccc(C(C)(C)C)cc1NC(=O)c1cc(S(=O)(=O)N(C)C)ccc1N1CCCC1	15*	2	2	5	-3	9.3*
